According to PubChem BioAssay (Tox21):
Records with an inconclusive call do not appear. Calls of active or inactive are those of the source. Calls come from the whole dose curve; as a rule, active = well fitted cell-killing curve with a large enough effect in the repeat runs; inconclusive = weak or mixed curves, or effect the other way; inactive = flat fitted curve, though single readings scatter.

Experiment: qHTS assay to identify small molecule agonists of the estrogen receptor beta (ER-beta) signaling pathway - cell viability counter screen (AID 1259380); note: nearly all actives have a fitted effect of over 30% in size
Conditions: ER-beta-bla HEK293T viability, CellTiter-Glo luminescence, 16 h; series mostly up to 92.4 µM; activity change, negative = cytotoxicity: at the top concentration
From the text: National Center for Advancing Translational Sciences [NCATS]
NIH Chemical Genomics Center [NCGC]
U.S. Environmental Protection Agency [EPA]
National Institutes of Environmental Health Sciences [NIEHS]
National Toxicology Program [NTP]
U.S. Food and Drug Administration [FDA]
Estrogen receptor (ER), a nuclear hormone receptor, plays an important role in development, metabolic homeostasis and reproduction. Two subtypes of ER, ER-alpha and ER-beta, have similar expression patterns with some uniqueness in both types. Endocrine disrupting chemicals (EDCs) and their interactions with steroid hormone receptors like ER causes disruption of normal endocrine function. To identify the compounds that activate ER signaling, an ER beta-UAS-bla GripTite cell line (Life Technologies, Madison, WI, USA) containing a beta-lactamase reporter gene under the control of an UAS response element was used to screen Tox21 10K compound library. The cytotoxicity of the Tox21 compound library against the ER-beta-bla cell line was tested in parallel by measuring the cell viability using CellTiter-Glo assay in the same wells.
Tox21 Assay Protocol Summary:
ER-beta-UAS-bla HEK293T cells were dispensed at 2,000 cells/5 uL of assay medium containing 2% charcoal stripped FBS per well into black wall/clear-bottom 1536-well plates using a Multidrop Combi (ThermoFisher Scientific, Waltham, MA) dispenser. After the assay plates were incubated at a 37C and 5% CO2 for 6 hr, 23 nL of compounds dissolved in DMSO, positive controls or DMSO only was transferred to the assay plate by a Pintool station (Kalypsys, San Diego, CA). The plates were incubated at 37C and 5% CO2 for 16 hr. Then 1 uL of LiveBLAzerTM B/G FRET substrate was added using a BioRAPTR FRD (Flying Reagent Dispenser, Aurora Discovery, San Diego, CA) and then the plates were incubated at room temperature for 2 hours, and fluorescence intensity was measured by an Envision plate reader (PerkinElmer, Shelton, CT). For cell viability readout that measures cytotoxicity, 4 uL/well of CellTiter-Glo reagent was added into the assay plates using a FRD. After 30 min incubation at room temperature, the luminescence intensity in the plates was measured using a ViewLux (PerkinElmer) plate reader.
% is set by controls: 0 for no effect and ±100 for the full control effect.

SMILES	activity change, negative = cytotoxicity
CCOC(=O)COc1cc(-n2ncc(C(F)(F)F)c(C)c2=O)c(F)cc1Cl	0.096% (inactive)
O=C1c2ccccc2C(=O)c2cc(O)ccc21	-0.99% (inactive)
Cc1nc(C2CCCCC2)c(-c2ccc(S(N)(=O)=O)c(F)c2)o1	-0.0624% [at 42.5 µM] (inactive)
CCCCN(CCC(=O)OCC)C(C)=O	-0.843% (inactive)
Cc1c(N)c(=O)n(-c2ccccc2)n1C	8.45% [at 42.5 µM] (inactive)
CCN1C=CN(C)C1C (stereo not given)	7.29% (inactive)
CCCCOCCOC(=O)COc1cc(Cl)c(Cl)cc1Cl	2.68% (inactive)
CC(C(=O)O)c1cccc(Oc2ccccc2)c1 (stereo not given)	1.8% [at 42.5 µM] (inactive)
CC(=O)c1ccc2ccccc2c1	1.15% (inactive)
COCCOCC(OC)OC	2.51% [at 42.5 µM] (inactive)
CCCCc1nc(Cl)c(CO)n1Cc1ccc(-c2ccccc2-c2nn[nH]n2)cc1	0.221% [at 42.5 µM] (inactive)
CC(C)[C@H]1CC[C@@H](C)CC1=O	2.57% (inactive)
O=C(CO)[C@@H](O)[C@H](O)[C@H](O)CO	1.97% (inactive)
CCN[C@H]1C[C@H](C)S(=O)(=O)c2sc(S(N)(=O)=O)cc21	2.03% [at 42.5 µM] (inactive)
COc1cc2c(cc1OC)-c1cc3ccc(OC)c(OC)c3c[n+]1CC2	0.622% (inactive)
CC1CCC(CO)CC1 (stereo not given)	6.11% (inactive)
CC[N+](CC)(CC(=O)Nc1c(C)cccc1C)Cc1ccccc1 (tested in a mixture with another compound)	2.7% [at 42.5 µM] (inactive)
C=COC(=O)C(C)(CC)CCC(C)C (stereo not given)	1.36% (inactive)
C=CN1CCCCCC1=O	-0.546% (inactive)
CN(C)[C@@H]1C(=O)C(C(=O)NCN2CCCC2)=C(O)[C@@]2(O)C(=O)C3=C(O)c4c(O)cccc4[C@@](C)(O)C3C[C@@H]12 (stereo not given in full)	-4.86% [at 42.5 µM] (inactive)

SMILES	activity change, negative = cytotoxicity
CN1[C@@H]2CC[C@H]1CC(OC(=O)C(O)c1ccccc1)C2 (stereo not given in full)	1.87% [at 42.5 µM] (inactive)
CC(CO)(CO)[N+](=O)[O-]	0.762% (inactive)
c1ccc(CCc2ccccc2)cc1	0.0378% (inactive)
C=CC(=O)OCCCl	-8.43% (inactive)
Nc1ccn([C@@H]2O[C@H](CO)[C@@H](O)[C@@H]2O)c(=O)n1	4.09% (inactive)
CCOC(=O)C(=O)CCCCCCl	3.99% [at 42.5 µM] (inactive)
CCCC[N+](C)(CCCC)CCCC	7.08% (inactive)
NCCCC(N)(C(=O)O)C(F)F (stereo not given)	6% [at 42.5 µM] (inactive)
C[C@H]1C[C@H]2[C@@H]3CCC4=CC(=O)C=C[C@]4(C)[C@H]3C(=O)C[C@]2(C)[C@@]1(O)C(=O)CO	13% [at 42.5 µM] (inactive)
NC(CCC(=O)O)C(=O)O (stereo not given)	-2.69% (inactive)
CNCC(O)c1ccc(O)c(O)c1 (stereo not given)	0.982% [at 42.5 µM] (inactive)
CCOC(=O)COC(=O)c1ccccc1C(=O)OCC	1.08% (inactive)
CC1=NN(c2cc(S(=O)(=O)O)ccc2Cl)C(=O)C1N=Nc1ccccc1 (stereo not given)	-0.36% (inactive)
C[N+]1(CC2COC(c3ccccc3)(c3ccccc3)O2)CCCCC1 (stereo not given)	12% [at 19 µM] (inactive)
Cc1ccccc1N=C(N)N=C(N)N	5.43% (inactive)
Cc1ccc(C(=O)Nc2ccc(S(=O)(=O)O)c3cc(S(=O)(=O)O)cc(S(=O)(=O)O)c23)cc1NC(=O)c1cccc(NC(=O)Nc2cccc(C(=O)Nc3cc(C(=O)Nc4ccc(S(=O)(=O)O)c5cc(S(=O)(=O)O)cc(S(=O)(=O)O)c45)ccc3C)c2)c1	3.95% [at 42.5 µM] (inactive)
CN1C(C)(C)CC(O)CC1(C)C	0.43% (inactive)
C=CC(C)(CCC=C(C)C)OC(=O)CC (stereo not given)	5.27% (inactive)
O=C(O)c1cn(C2CC2)c2cc(N3CCNCC3)c(F)cc2c1=O	10.2% [at 42.5 µM] (inactive)
C=CCCCCCCCCC(=O)OCC	1.07% (inactive)
